# Results filed as inconclusive are left out. Active and inactive are the calls of the source. Rule for the calls, unless noted: active = hit-call score of the fitted dose curve at least 0.9, where 1 is the maximum; inconclusive = response in the unintended direction; inactive = score below 0.9.
# Test system: not listed separately
# Assay: ATG_VDRE_CIS: Attagene CIS-FACTORIAL HepG2 Assay for human Vitamin D Receptor Element (VDRE) (AID 2282968; active = hit-call score of the fitted dose curve at least 0.9, where 1 is the maximum; inactive = score below 0.9)
# Conditions: HepG2 VDRE cis-reporter transcription, actives raise or lower the signal
# Procedure, shortened: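 HepG2 cells transiently transfected with cis-element reporter units, dosed 24 h; reporter mRNA measured by RT-PCR, 6-FAM labeling, HpaI digestion and capillary electrophoresis. Activity fitted bidirectionally against DMSO baseline.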
Compound,outcome,AC50
Nc1ccc(-c2ccc(N)c(N)c2)cc1N,inactive,–
CCOP(O)OCC,inactive,–
O=c1[nH]c(Cl)c(Cl)cc1Cl,inactive,–
[CH3][Sn]([Cl])([Cl])[Cl],inactive,–
Nc1c(Cl)c(Cl)c(Cl)c(Cl)c1Cl,inactive,–
O=C(O)CCCc1ccc(N(CCCl)CCCl)cc1,inactive,–
Nc1cc(Cl)cc(Cl)c1,inactive,–
[CH3][Sn]([CH3])([Cl])[Cl],inactive,–
O=S(=O)(c1ccccc1)c1ccccc1,–,31.4 µM (active)
CN(C)C(=O)C(c1ccccc1)c1ccccc1,inactive,–
C=CCc1ccc(OC(=O)Cc2ccccc2)c(OC)c1,–,27.5 µM (active)
O=P(O)(Oc1ccccc1)Oc1ccccc1,inactive,–
CC1CCCC1.[C-]#[O+].[C-]#[O+].[C-]#[O+].[Mn],inactive,–
Cc1ccc(N(SC(F)(Cl)Cl)S(=O)(=O)N(C)C)cc1,–,14.4 µM (active)
CC1(C)CC(=O)CC(C)(C)N1[O],inactive,–
SCc1ccco1,inactive,–
O=CNC(N1CCN(C(NC=O)C(Cl)(Cl)Cl)CC1)C(Cl)(Cl)Cl (stereo not given),–,15.3 µM (active)
Oc1cc(Cl)ccc1Cl,inactive,–
C[C@]12CCC(=O)C(O)=C1CC[C@@H]1[C@@H]2CC[C@]2(C)C(=O)CC[C@@H]12,inactive,–
CSc1nc(N=[N+]=[N-])nc(NC(C)C)n1,inactive,–

# Target: Nuclear receptor subfamily 1 group I member 3 (Homo sapiens) (UniProt Q14994)
# Sequence (Q14994 whole entry, looked up): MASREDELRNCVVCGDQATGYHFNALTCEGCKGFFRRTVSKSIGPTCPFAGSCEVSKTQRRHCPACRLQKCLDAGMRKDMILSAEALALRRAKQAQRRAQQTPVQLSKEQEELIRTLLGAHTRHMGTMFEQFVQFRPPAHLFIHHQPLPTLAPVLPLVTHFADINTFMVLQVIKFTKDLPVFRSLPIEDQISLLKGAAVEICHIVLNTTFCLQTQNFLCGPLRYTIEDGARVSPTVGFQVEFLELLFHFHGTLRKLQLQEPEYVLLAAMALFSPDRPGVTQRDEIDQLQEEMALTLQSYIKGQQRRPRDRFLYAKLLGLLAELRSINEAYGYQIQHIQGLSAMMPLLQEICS
# Assay: ATG_CAR_TRANS: Attagene TRANS-FACTORIAL HepG2 Assay for human Constitutive Androstane Receptor (CAR) (AID 2282969);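 note: activators raise reporter mRNA above DMSO so AC50 marks induction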
# Conditions: HepG2 Attagene TRANS-FACTORIAL CAR reporter
# Procedure, shortened: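 HepG2 cells transiently transfected with multiplexed GAL4-UAS reporter units expressing chimeric NR-Gal4 proteins; compound exposure 24 h. Reporter mRNA measured by RT-PCR, 6-FAM labelling, HpaI digestion and capillary electrophoresis; gain-of-signal fitted against DMSO baseline.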
row,Compound,outcome
1,Nc1ccccc1C(=O)OCCc1ccccc1,inactive
2,COC(C)(C)CCC[C@H](C)C/C=C/C(C)=C/C(=O)OC(C)C,inactive
3,Clc1ccc(-c2ccccc2)cc1,inactive
4,O=P(O)(Oc1ccccc1)Oc1ccccc1,inactive
5,CCC(=O)c1ccc(Cl)cc1,inactive
6,CC1(C)CC(=O)CC(C)(C)N1[O],inactive
7,SCc1ccco1,inactive

# Target: Estrogen receptor (Homo sapiens) (UniProt P03372)
# Sequence (P03372 whole entry, looked up): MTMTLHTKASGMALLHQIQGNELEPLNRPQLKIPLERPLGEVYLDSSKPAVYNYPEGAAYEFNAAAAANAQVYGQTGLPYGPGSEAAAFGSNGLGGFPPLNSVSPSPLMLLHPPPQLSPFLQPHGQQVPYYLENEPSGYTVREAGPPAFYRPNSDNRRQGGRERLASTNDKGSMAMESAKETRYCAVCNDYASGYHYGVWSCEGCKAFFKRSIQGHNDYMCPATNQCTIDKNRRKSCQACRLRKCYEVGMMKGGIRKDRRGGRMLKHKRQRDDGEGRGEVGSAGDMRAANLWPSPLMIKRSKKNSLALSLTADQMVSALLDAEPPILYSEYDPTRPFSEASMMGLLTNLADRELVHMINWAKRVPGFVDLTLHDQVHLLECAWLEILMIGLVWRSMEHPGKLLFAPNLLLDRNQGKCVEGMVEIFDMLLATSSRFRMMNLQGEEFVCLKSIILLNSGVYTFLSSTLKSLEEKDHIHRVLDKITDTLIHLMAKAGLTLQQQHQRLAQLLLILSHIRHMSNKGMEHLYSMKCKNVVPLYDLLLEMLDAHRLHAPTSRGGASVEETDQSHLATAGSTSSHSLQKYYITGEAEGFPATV
# Assay: ATG_ERa_TRANS: Attagene TRANS-FACTORIAL HepG2 Assay for human Estrogen Receptor alpha (ERa) (AID 2282970)
# Conditions: HepG2 Attagene TRANS ERa GAL4 reporter, mRNA
# Procedure, shortened: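 After 24 h of compound treatment, RNA from HepG2 cells bearing transfected GAL4-UAS reporter constructs is converted to cDNA, amplified and fluorescently labelled. Capillary electrophoresis resolves the ERa-linked reporter; DMSO serves as negative control.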
Compound,outcome,AC50
O=C(O)CCCc1ccc(N(CCCl)CCCl)cc1,inactive,–
COc1ncc(F)c2nc(S(=O)(=O)Nc3c(F)cccc3F)nn12,inactive,–
BrCBr,inactive,–
O=C(O)c1cc[c]([Hg][Cl])cc1,inactive,–
C[N+](C)(C)CC(=O)O,inactive,–
Clc1ccc(-c2ccccc2)cc1,–,36.8 µM (active)
O=P(O)(Oc1ccccc1)Oc1ccccc1,inactive,–
O=C(O)COc1ccccc1,inactive,–
SCc1ccco1,–,54.1 µM (active)
O=CNC(N1CCN(C(NC=O)C(Cl)(Cl)Cl)CC1)C(Cl)(Cl)Cl (stereo not given),inactive,–
O=[N+]([O-])c1cc(C(F)(F)F)c(Cl)c([N+](=O)[O-])c1Cl,–,14.6 µM (active)
C[C@]12CCC(=O)C(O)=C1CC[C@@H]1[C@@H]2CC[C@]2(C)C(=O)CC[C@@H]12,–,9.42 µM (active)
CSc1nc(N=[N+]=[N-])nc(NC(C)C)n1,inactive,–

# From PubChem BioAssay (EPA / NIEHS)
